According to PubChem BioAssay (NCATS):
Results filed as inconclusive are left out. A call without a number means that no potency is given here. The source made the active and inactive calls. Unless noted, calls follow the shape of the dose curve; as a rule, active = well fitted curve in the direction sought with a large enough effect; inconclusive = small, poorly fitted or top-dose-only effect, or another doubt; inactive = no such curve, though single readings can be large; an effect the other way counts as inactive or inconclusive.

What was measured:
[1] = molecular target: Cytochrome P450 3A4 (Homo sapiens) (UniProt P08684); experiment: qHTS Assay for Inhibitors and Substrates of Cytochrome P450 3A4 (AID 884); also: nearly all actives have a fitted effect of over 50% in size
Cytochrome P450 3A4 (Homo sapiens), sequence (P08684 whole entry, looked up): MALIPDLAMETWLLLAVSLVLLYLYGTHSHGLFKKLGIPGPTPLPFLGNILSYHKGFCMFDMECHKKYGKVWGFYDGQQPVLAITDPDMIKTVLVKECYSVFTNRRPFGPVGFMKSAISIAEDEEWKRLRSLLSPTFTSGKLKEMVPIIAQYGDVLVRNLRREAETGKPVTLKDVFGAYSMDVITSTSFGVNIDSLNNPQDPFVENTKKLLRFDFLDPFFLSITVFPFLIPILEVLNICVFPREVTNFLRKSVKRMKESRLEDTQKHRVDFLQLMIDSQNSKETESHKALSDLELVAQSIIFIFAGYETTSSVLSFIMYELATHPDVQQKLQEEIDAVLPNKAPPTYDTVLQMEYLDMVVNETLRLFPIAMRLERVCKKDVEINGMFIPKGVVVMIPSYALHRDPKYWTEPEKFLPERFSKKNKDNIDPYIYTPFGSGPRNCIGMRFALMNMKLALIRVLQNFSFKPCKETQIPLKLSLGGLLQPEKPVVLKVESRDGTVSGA
Procedure, shortened: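 20 nM human CYP3A4 with 25 uM Luciferin-PPXE (at KM) in 200 mM KPO4, preincubated 10 min with compound; NADPH regeneration started a 60 min RT reaction. Luciferin detected by luminescence, normalized to 57 uM ketoconazole as full inhibition.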

[2] = Confirmation and Secondary Assay for Modulators of Hemoglobin Beta Chain Splicing at IVS2 654 locus (AID 910)
Procedure, shortened: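 HeLa cells stably carrying EGFP interrupted by mutant beta-globin IVS2-654 intron (CMV-driven) were treated with compound for 2 days at 37C; corrected splicing was scored as total peak GFP intensity per well (488 nm excitation, 500-520 nm emission).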

[3] = Confirmation and Secondary Assay for Modulators of Hemoglobin Beta Chain Splicing at IVS2 705 locus (AID 930);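 also: HeLa cells stably expressing the EGFP-705 splicing reporter; GFP fluorescence per well restored by corrected splicing of the IVS2-705 intron in EGFP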
Procedure, shortened: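 Read-out: total peak GFP fluorescence per well (488 nm excitation, 500-520 nm emission) by laser-scanning cytometry. Cells: HeLa EGFP-705 splicing reporter, 2 days compound exposure in Optimem/2% FCS.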

[4] = qHTS Assay for Lipid Storage Modulators (AID 1519; calls by dose curve); conditions: Drosophila S3 cells, BODIPY lipid droplet/cell ratio, laser cytometry, cells loaded with oleic acid; for activity change, negative = inhibition: at 57.5 µM (top of the series)
Procedure, shortened: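 Cells seeded at 5,000 per well were treated with compounds over a concentration series and loaded with oleic acid (400 uM, as added). Lipid droplet fluorescence (488 nm excitation, 500-530 nm channel) was read by laser-scanning cytometry and normalized to 20 uM Triacsin C.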

[5] = molecular target: Ubiquitin carboxyl-terminal hydrolase 1 (Homo sapiens) (UniProt O94782); experiment: Inhibitors of USP1/UAF1: Pilot qHTS (AID 504865);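 also: rhodamine fluorescence freed from ubiquitin-rhodamine substrate followed over time; top concentration of the series differs between compounds; nearly all actives have a fitted effect of over 35% in size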
Ubiquitin carboxyl-terminal hydrolase 1 (Homo sapiens), sequence (O94782 whole entry, looked up): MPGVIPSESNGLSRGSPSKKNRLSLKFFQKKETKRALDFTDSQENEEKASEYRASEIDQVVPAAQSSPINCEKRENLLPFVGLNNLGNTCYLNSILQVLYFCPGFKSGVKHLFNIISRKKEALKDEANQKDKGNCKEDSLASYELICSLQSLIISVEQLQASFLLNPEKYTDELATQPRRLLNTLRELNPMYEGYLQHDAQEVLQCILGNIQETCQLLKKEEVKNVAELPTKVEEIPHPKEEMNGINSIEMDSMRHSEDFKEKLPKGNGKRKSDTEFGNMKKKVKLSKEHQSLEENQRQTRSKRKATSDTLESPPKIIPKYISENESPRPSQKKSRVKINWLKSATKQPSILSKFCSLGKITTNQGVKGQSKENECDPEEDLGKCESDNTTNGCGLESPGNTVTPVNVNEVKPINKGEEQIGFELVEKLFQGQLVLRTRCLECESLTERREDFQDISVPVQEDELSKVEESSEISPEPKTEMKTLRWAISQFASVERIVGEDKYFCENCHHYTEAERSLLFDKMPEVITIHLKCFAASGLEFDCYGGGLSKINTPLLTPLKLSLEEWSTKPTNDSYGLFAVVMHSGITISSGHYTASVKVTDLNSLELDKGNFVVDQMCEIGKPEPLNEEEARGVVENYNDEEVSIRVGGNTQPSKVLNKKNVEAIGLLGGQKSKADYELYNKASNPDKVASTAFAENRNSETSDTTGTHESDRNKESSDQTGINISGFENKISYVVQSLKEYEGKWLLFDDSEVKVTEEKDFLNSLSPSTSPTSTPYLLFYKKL
Procedure, shortened: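 Kinetic fluorescence assay: 1nM USP1/UAF1, 15 min compound preincubation, then 150nM Ub-Rho; 480/540 nm.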

[6] = measured here: cell count channel max response
[7] = measured here: lipid channel max response

Row | Compound | Potency [1] | Potency [2] | Potency [3] | activity change, negative = inhibition [4] | max response [4, 6] | max response [4, 7] | Potency [5]
1 | Nc1nc2ncc(=O)[nH]c2c(=O)[nH]1 | inactive | inactive | inactive | 4.1% (inactive) | 2.7% | 6.73% | inactive
2 | Nc1nc2c(nc(Br)n2C2CC(O)C(CO)O2)c(=O)[nH]1 (stereo unspecified) | inactive | inactive | inactive | 3.88% (inactive) | 4.93% | 9.77% | inactive
3 | COc1ccc(-c2oc3c(CC=C(C)C)c(O[C@H]4OC(CO)C(O)C(O)C4O)cc(O)c3c(=O)c2O[C@@H]2OC(C)C(O)C(O)C2O)cc1 (stereo partly specified) | inactive | inactive | inactive | 3.91% (inactive) | 22% | 29.5% | inactive
4 | CC(C)CCCC(C)C1CCC2C3CC=C4CC(O)CC[C@@]4(C)C3CC[C@@]12C (stereo partly specified) | inactive | inactive | inactive | 2.88% (inactive) | -11.4% | -8.92% | inactive
5 | O=c1[nH]cnc2c1nc(Cl)n2C1OC(CO)C(O)C1O (stereo unspecified) | inactive | inactive | inactive | 3.67% (inactive) | 5.38% | 10.4% | inactive
6 | C[C@@]12CCC(O)C[C@H]1CCc1ccccc12 (stereo partly specified) | inactive | inactive | inactive | 1.53% (inactive) | 0.578% | 6.01% | inactive
7 | CCC(CCC(C)C1CCC2C3CC=C4CC(OC(C)=O)CC[C@@]4(C)C3CC[C@@]12C)C(C)C (stereo partly specified) | inactive | inactive | inactive | 5.75% (inactive) | 28.8% | 28.4% | inactive
8 | COc1cc(NS(C)(=O)=O)ccc1Cc1c2ccccc2nc2ccccc12 | inactive | inactive | inactive | 4.8% (inactive) | 13% | 21.3% | inactive
9 | COC(=O)Oc1ccccc1C(=O)O | inactive | inactive | inactive | 5.3% (inactive) | 15.1% | 21.1% | inactive
10 | CC(C)CC(N)C(=O)NC(C)C(=O)O (stereo unspecified) | inactive | inactive | inactive | 3.3% (inactive) | 18.5% | 21.6% | inactive
11 | COc1cc2c(cc1OC)C1(O)C(=O)c3ccc(O)c(C(=O)O)c3OC1CO2 (stereo unspecified) | inactive | inactive | inactive | 8.88% (inactive) | 8.21% | 21.1% | inactive
12 | Nc1nc(Cl)c2ncn(C3OC(CO)C(O)C3O)c2n1 (stereo unspecified) | inactive | inactive | inactive | 1.75% (inactive) | -10% | -7.18% | inactive
13 | COc1cc(-c2coc3cc(OC)c(OC)c(OC)c3c2=O)cc(OC)c1OC | inactive | inactive | inactive | 2.36% (inactive) | 17.7% | 21.5% | inactive
14 | C[C@]12CCC3c4ccc(O)cc4CCC3C1CC(O)C2O (stereo partly specified) | inactive | inactive | inactive | -4.9% (inactive) | 6.91% | 3.96% | inactive
15 | CC1CC[C@@]2(OC1)OC1CC3C4CC[C@H]5CC(O)CC[C@@]5(C)C4CC[C@]3(C)C1C2C (stereo partly specified) | inactive | inactive | inactive | 2.03% (inactive) | 27.2% | 29.7% | inactive
16 | NCCC(=O)N[C@H](Cc1cnc[nH]1)C(=O)O | inactive | inactive | inactive | 4.17% (inactive) | 11.4% | 10.9% | inactive
17 | CS(=O)(=O)c1ccc(C(O)C(CO)NC(=O)C(Cl)Cl)cc1 (stereo unspecified) | inactive | inactive | inactive | 6.29% (inactive) | 3.52% | 13.6% | inactive
18 | O=C(/C=C/C(=O)Oc1ccccc1C(=O)O)Oc1ccccc1C(=O)O | inactive | inactive | inactive | 7.98% (inactive) | 4.07% | 13.2% | inactive
19 | C=C1CCC(C2CC(=O)OC2=O)C(=O)CCC2C1CC2(C)C (stereo unspecified) | inactive | inactive | inactive | 4.44% (inactive) | 19.1% | 26.1% | inactive
20 | COc1ccc(-c2coc3cc(O)ccc3c2=O)c(OC)c1O | inactive | inactive | inactive | -3.58% (inactive) | 12.3% | 2.49% | inactive
21 | CC(=O)Oc1ccc2c(c1)CCC1C2CC[C@]2(C)C(=O)CCC12 (stereo partly specified) | inactive | inactive | inactive | -6.33% (inactive) | -13.1% | -17.8% | inactive
22 | CC1CCC(C(C)C)[C@H](O)C1 (stereo partly specified) | inactive | inactive | inactive | 8.01% (inactive) | -2.41% | -1.46% | inactive
23 | NC(CSCSCC(N)C(=O)O)C(=O)O (stereo unspecified) | inactive | inactive | inactive | 1.54% (inactive) | 7.28% | 12.4% | inactive
